Data reported in a collection of fitness landscapes (doi:10.1016/j.celrep.2020.107928).
Over roughly 81,000 sequences, “one-hybrid fitness for binding parS DNA” has its median near -0.17; the highest 2% begin near 0.51. This is one part of a sample in which the highest values are shown more often than they occur.

B1: Caulobacter ParB omega fusion; a variant is named by its letters at X, in order, B8GW30 (parent)
chain: MESVVVGEPGMSEGRRGLGRGLSALLGEVDAAPAQAPGEQLGGSREAPIEILQRNPDQPRRTFREEDLEDLSNSIREKGVLQPILVRPSPDTAGEYQIVAGERAWRAAQRAGLKTVPIMVRELDDLAVLEIGIIENVQRADLNVLEEALSYKVLMEKFERTQENIAQTIGKSXSHVANXMRLLXLPDEVQSYLVSGELTAXHARAIAAAADPVALAKQIIEGGLSVRETEALARKAPNLSAGKSKGGRPPRVKDTDTQALESDLSSVLGLDVSIDHRGSTGTLTITYATLEQLDDLCNRLTRGI

Variants of: B1
Assay: one-hybrid fitness for binding parS DNA (scaled: cognate 1, non-cognate 0); higher = stronger binding
Details: with parS DNA site
In short: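 Fitness is the rescaled log change in variant-to-wild-type read ratio, measured by Illumina sequencing of plasmids before and after bacterial one-hybrid selection. The scale puts cognate at 1 and non-cognate at 0. Selection of Caulobacter ParB libraries, four specificity codons randomised, took place in E. coli USO with a HIS3 reporter, site 19 bp from the promoter, over 48 hours at 37°C on M9-minus-histidine with 0.1 mM IPTG and 5 mM 3-AT.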

one-hybrid fitness for binding parS DNA, 0.316:
RQVN

one-hybrid fitness for binding parS DNA, 0.603:
RMHA

one-hybrid fitness for binding parS DNA, 0.586:
RATA

one-hybrid fitness for binding parS DNA, 0.213:
RKYQ

one-hybrid fitness for binding parS DNA, 0.234:
RASF

one-hybrid fitness for binding parS DNA, 0.581:
RQKY

one-hybrid fitness for binding parS DNA, 0.268:
RAGH

one-hybrid fitness for binding parS DNA, 0.55:
RITA

one-hybrid fitness for binding parS DNA, 0.21:
RKHM

one-hybrid fitness for binding parS DNA, 0.925:
RKYC

one-hybrid fitness for binding parS DNA, 0.908:
RADG
RKCC

one-hybrid fitness for binding parS DNA, 0.272:
RKLM

one-hybrid fitness for binding parS DNA, ≤ 0.2:
DTHA
NTHA
PFHA
AFHA
DMHA
VHWV
CRAC
QHLA
DKPG
IKTN
AQFC
TGAE
RVFK
RVFP
GARV
QRMF
NQTA
KQTA
EYTA
NRTA
DTTA
NYTA
NTTA
DRTA
FTDF
KGIS
VCHR
EKES
KHQG
LHTY
DYTC
APHT
YEEE
RETA
RDTA
NLQR
HMPW
LVSL
QMTR
KAGR
GRLC
QTFT
ATQR
IINN
QNFC
DITA
AVTA
EFTA
DFTA
NVTA
EITA
RPTA
GLTC
TSQQ
VYNA
AYGG
SRQV
FRFR
ACAI
TPWT
GHMG
PGAS
DLTA
DATA
NLTA
HHAP
NDPH
RCLD
KLRG
RIFR
RIAQ
QSSH
PVNK
RQKP
RQVD
RQKD
TGHV
GPHD
RARD
RAYH
RARP
RANE
RAYD
RANQ
PSYN
WIKS
SDEV
WGFG
PYGM
CARA
PAYT
APAI
YGRH
RALD
RAGP
RALP
RAHK
RASR
ACSG
LMLS
QSHN
TPPK
GNDG
GGIR
HVTA
LPSV
VEFL
RADD
RAQK
QSRC
AVDS
RKSH
RKSD
RKRK
RKHQ
RKLR
DVNN
VNYS
PWEG
NNLY
VLIA
VPYR
LEDT
PHLT
MREY
RKND
RKDR
RKCD
RKDF
RKYR
RKNP
RKCH

one-hybrid fitness for binding parS DNA, 0.473:
RNTA

one-hybrid fitness for binding parS DNA, 0.578:
RSTA
RVTA

one-hybrid fitness for binding parS DNA, 0.464:
RVAY

one-hybrid fitness for binding parS DNA, 0.656:
RRTA

one-hybrid fitness for binding parS DNA, 0.375:
RQVY

one-hybrid fitness for binding parS DNA, 0.228:
RACF

one-hybrid fitness for binding parS DNA, 0.612:
RTTA

one-hybrid fitness for binding parS DNA, 0.956:
RARG

one-hybrid fitness for binding parS DNA, 0.367:
RIAM

one-hybrid fitness for binding parS DNA, 0.241:
RAHP

one-hybrid fitness for binding parS DNA, 0.834:
RIFT

one-hybrid fitness for binding parS DNA, 0.885:
RIAT

one-hybrid fitness for binding parS DNA, 0.494:
RQYY

one-hybrid fitness for binding parS DNA, 0.53:
RFHA

one-hybrid fitness for binding parS DNA, 0.864:
RQKS

one-hybrid fitness for binding parS DNA, 0.999:
RVAG

one-hybrid fitness for binding parS DNA, 0.459:
RWTA

one-hybrid fitness for binding parS DNA, 0.526:
RHHA

one-hybrid fitness for binding parS DNA, 0.923:
RKDC

one-hybrid fitness for binding parS DNA, 0.297:
RIFF

one-hybrid fitness for binding parS DNA, 0.882:
RKHC

one-hybrid fitness for binding parS DNA, 0.993:
RVFG

one-hybrid fitness for binding parS DNA, 0.921:
RKLC

one-hybrid fitness for binding parS DNA, 0.746:
RKTA

one-hybrid fitness for binding parS DNA, 0.609:
RCTA

one-hybrid fitness for binding parS DNA, 0.372:
RADN

one-hybrid fitness for binding parS DNA, 0.541:
RFTA

one-hybrid fitness for binding parS DNA, 0.937:
RQVS

one-hybrid fitness for binding parS DNA, 0.99:
RAGG

one-hybrid fitness for binding parS DNA, 0.574:
RQTA

one-hybrid fitness for binding parS DNA, 1:
RANG
RASG
RAQG

one-hybrid fitness for binding parS DNA, 0.812:
RKSC

one-hybrid fitness for binding parS DNA, 0.329:
RVAM

one-hybrid fitness for binding parS DNA, 0.806:
RKNC

one-hybrid fitness for binding parS DNA, 0.971:
RACG

one-hybrid fitness for binding parS DNA, 1.01:
RAYG
RAHG
RALG

one-hybrid fitness for binding parS DNA, 0.582:
RYTA

one-hybrid fitness for binding parS DNA, 0.61:
RTHA

one-hybrid fitness for binding parS DNA, 0.376:
RGTA

one-hybrid fitness for binding parS DNA, 0.469:
RAQY

one-hybrid fitness for binding parS DNA, 0.6:
RMTA

one-hybrid fitness for binding parS DNA, 0.281:
RKRM

one-hybrid fitness for binding parS DNA, 0.516:
RHTA

one-hybrid fitness for binding parS DNA, 0.599:
RLTA

one-hybrid fitness for binding parS DNA, 0.737:
RKRC

one-hybrid fitness for binding parS DNA, 0.435:
RACY
